The AC50 is the concentration giving half of the maximal activity seen.

The structures appear in SMILES notation. Hit rate of the full screen: of about 16,000 compounds, about 5,100 (32%) were called active. Inconclusive results (about 25%) are left out. The list shows a part of the results. Values without a mark were called inactive. Calls come from the whole dose curve; as a rule, active = well fitted curve in the direction sought with a large enough effect; inconclusive = small, poorly fitted or top-dose-only effect, or effect the other way; inactive = no such curve, though single readings can be large or run the other way.
% is set by controls: 0 for no effect and ±100 for the full control effect.

In the test the target is Cytochrome P450 3A4 (Homo sapiens) (UniProt P08684). The experiment in a line: Cytochrome panel assay with activity outcomes. The settings on record: recombinant CYP, pro-luciferin dealkylation, luminescence, p450-cyp3a4; series mostly up to 57.1 µM.
Chain of Cytochrome P450 3A4 (Homo sapiens) (P08684 whole entry, looked up): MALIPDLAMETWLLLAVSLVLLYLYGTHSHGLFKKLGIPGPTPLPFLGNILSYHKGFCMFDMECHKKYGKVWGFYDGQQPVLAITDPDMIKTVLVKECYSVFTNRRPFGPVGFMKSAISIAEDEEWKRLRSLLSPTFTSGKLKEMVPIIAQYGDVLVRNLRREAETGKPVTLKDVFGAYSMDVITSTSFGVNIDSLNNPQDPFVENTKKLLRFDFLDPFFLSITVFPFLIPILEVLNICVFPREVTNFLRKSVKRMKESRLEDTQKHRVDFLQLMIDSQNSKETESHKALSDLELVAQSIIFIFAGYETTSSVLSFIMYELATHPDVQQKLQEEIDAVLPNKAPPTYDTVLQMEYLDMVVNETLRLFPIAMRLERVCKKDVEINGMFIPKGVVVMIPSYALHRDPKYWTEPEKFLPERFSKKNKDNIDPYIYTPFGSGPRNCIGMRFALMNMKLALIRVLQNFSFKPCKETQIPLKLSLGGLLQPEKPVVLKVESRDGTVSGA
Regarding `Cc1ccc(-c2cc(C(=O)NCc3ccco3)c3ccccc3n2)s1`, the AC50 was 10 µM (active). Consider `Cc1ccc(CNC(=O)C2CCCN2C(=O)NCc2ccccc2)cc1` (configuration not stated), for which the concentration at half-maximal activity (AC50) was 3.55 µM (active). Take `C[N+](C)(C)c1cc2c(nn1)Nc1ccccc1S2`: the activity, negative = inhibition was -5.56% [at 11.4 µM]. With `CC1CCN(C(=S)c2ccc(O)cc2)CC1`, the activity, negative = inhibition is 11.7% [at 2.29 µM]. Consider `CSc1nnc(-c2sc(-c3ccccc3)nc2C)n1C`, for which the AC50 entry was “inactive”. Same read-out and setting: the value for `CS(=O)(=O)Nc1cccc(-c2cncnc2NCc2ccccc2)c1` was 0.631 µM (active); that for `CN(C)c1ncc2ncc(=O)n(CCc3ccccc3)c2n1` was “inactive”. Take `COc1ccc(C[N+](C)(C)N)cc1OC`: the activity, negative = inhibition is -9.55% [at 11.4 µM]. As to `c1ccc(-c2nc(NCCCn3ccnc3)c3oc4ccccc4c3n2)cc1`, the AC50 was 1 µM (active).

Turning to `COc1ccccc1C(=O)Nc1cc2c(ccc3ccccc32)oc1=O`, the AC50 entry was “inactive”. On the same count and under the same terms, the same measure for `CCOC(=O)N/N=C1/C[C@@H](O)[C@@H](O)[C@@H]2[C@@H]3C(=O)N(Cc4ccc5c(c4)OCO5)C(=O)[C@H]3CC[C@@H]12`: 3.98 µM (active); for `N#Cc1cccc(-c2nccc(-n3ccnc3)n2)c1`: 2.51 µM (active). In the case of `C=CCN(CC=C)C(=S)Nc1ccccc1`, the activity, negative = inhibition is -16.5% [at 2.29 µM]. As to `CC(C)[C@]1(Cl)CC[C@@H]2[C@]3(C)CCC[C@@](C)(C(=O)O)[C@H]3C[C@H](Cl)[C@@]2(Cl)[C@H]1Cl`, the activity, negative = inhibition is -26.1% [at 11.4 µM]. With `C#CCCCO/N=C1/[C@H]2O[C@@H]2[C@@H](O)[C@H]2[C@H]1CCn1c(=O)n(Cc3cc4c(cc3Cl)OCO4)c(=O)n12`, the activity, negative = inhibition was -10.8% [at 11.4 µM].

Take `O=C(O)[C@@H]1[C@@H](C(=O)Nc2ncccn2)[C@@H]2C=C[C@@H]1O2`: the activity, negative = inhibition is -13% [at 11.4 µM]. `COc1ccc2[nH]cc(CCNc3cc(-c4ccc(C(=O)N(C)C)cc4)ncn3)c2c1`: the AC50 was 6.31 µM (active).

In the case of `COC(=O)C/C=C\[C@@H](C)[C@@H](/C=N\O[C@@H](C)CN1CCCc2nc(C)c(C)cc21)NS(=O)(=O)c1ccc(C)cc1`, the activity, negative = inhibition was -80.9% [at 11.4 µM]. Take `CCNc1ncc2nc(CCc3ccccc3)c(=O)n(-c3ccccc3)c2n1`: the AC50 was 5.01 µM (active). On the same count and under the same terms, the value for `COc1ccc(O[C@H]2C=C[C@@H](c3ccccc3)O[C@H]2COC(=O)CC/C(C)=N\O[C@@H](C)CN2CCCCc3nc(C)c(C)cc32)cc1` was 3.98 µM (active); that for `O=c1c(-c2cc(F)cc(F)c2)nc2cnc(N3CCNCC3)nc2n1Cc1cccs1` was 10 µM (active). Still for that read-out and setting: the same measure for `O=C(CCNc1cccc(Cl)c1)c1cccs1`: 14.1 µM (active). Still for that read-out and setting: the same measure for `O=C(Nc1nc2ccccc2n1Cc1ccccc1)c1ccc(COc2ccccc2[N+](=O)[O-])o1`: 4.47 µM (active).

`CN(C)c1ncc2nc(-c3ccccc3)c(=O)n(CCC#N)c2n1`: the AC50 entry is “inactive”. Same read-out and setting: the same measure for `O=C(Cn1cnc2ccccc21)NC(c1ccccc1)c1ccccc1`: 7.94 µM (active); for `Cn1ncc(C#N)c1/N=C/N1CCCCCC1`: “inactive”.

Turning to `COc1cc(/C=C\c2ccc(OC)cc2OC)cc(OC)c1`, the AC50 is 15.8 µM (active). Same read-out and setting: the value for `COC(=O)c1sccc1NC(=O)c1cc(-c2cc(C)ccc2C)nc2ccccc12` was 4.47 µM (active). For the compound `NC1=N[C@H](c2ccc(Cl)cc2)N(c2ccc(S(=O)(=O)Nc3ncccn3)cc2)C(N)=N1`, the activity, negative = inhibition was 6.25% [at 11.4 µM]. With `COC(=O)c1[nH]c2ccc(Br)cc2c1NC(=O)Oc1ccccc1`, the activity, negative = inhibition was 10.3% [at 2.29 µM].

Take `Cc1c(Cl)c([N+](=O)[O-])nn1Cc1ccc(C(=O)N/N=C\c2cccc(Br)c2)o1`: the AC50 is 3.98 µM (active). For `Cc1ccc(-c2nn3c(C)nnc3c3ccccc23)cc1S(=O)(=O)NCCN1CCOCC1`, the AC50 was 8.91 µM (active).

With `CC(=O)Nc1cccc(NC(=O)C2CCCN2C(=O)Nc2ccccc2C)c1` (configuration not stated), the activity, negative = inhibition was 0.0054% [at 11.4 µM]. Take `O=C(Nc1ccc(F)cc1)c1ccc(-n2ccnc2)nc1`: the AC50 was 0.126 µM (active). Consider `CC(C)(C)N1C(=O)[C@H]2[C@@H]3[C@H](O)C=CC(=O)[C@H]3CC[C@H]2C1=O`, for which the activity, negative = inhibition was -16.6% [at 11.4 µM].

As for `COc1ccc(/C=N/NC(=O)c2cccc([N+](=O)[O-])c2)cc1OS(=O)(=O)c1ccc(C)cc1`, the activity, negative = inhibition was -20.3% [at 2.29 µM]. For the compound `CC(C)N1CCN(c2ccc(OC[C@@H]3CO[C@@](Cn4cncn4)(c4ccc(Cl)cc4Cl)O3)cc2)CC1`, the AC50 is 1.58 µM (active). Still for that read-out and setting: the same measure for `CN(C)c1cc[n+](CC(=O)Nc2cc(C(F)(F)F)ccc2Cl)cc1`: “inactive”; for `Clc1ccccc1OCCCCN1CCCC1`: “inactive”. For `COc1ccc(C(=O)Nc2ccc(NC(=O)c3ccco3)c(Cl)c2)cc1OC`, the activity, negative = inhibition was -24% [at 11.4 µM]. Consider `c1ccc2c(CSc3nnc(-c4ccncc4)o3)cccc2c1`, for which the AC50 was 15.8 µM (active). As to `Cc1c(NC(=O)CSc2nnnn2C)c(=O)n(-c2ccccc2)n1C`, the activity, negative = inhibition is -2.31% [at 2.29 µM]. As to `O=C(Nc1cccc2cccnc12)[C@@H]1[C@@H](C(=O)O)[C@H]2CC[C@@H]1O2`, the activity, negative = inhibition is -18.7% [at 11.4 µM]. On to `COC(=O)[C@@H]1C[C@H]1[C@@H](NC(=O)Oc1ccc(F)cc1)c1ccccc1`, for which the AC50 is 12.6 µM (active). In the case of `C/C(=C\c1ccc(Cl)cc1)C(C)(C)C(=O)O`, the activity, negative = inhibition was -11.2% [at 11.4 µM]. `CC(C)(C)NC[C@H](O)COc1cccc2c1CCC(=O)N2`: the AC50 entry was “inactive”. With `CC(=O)Nc1ccc(OC[C@@H](O)CNC(C)C)cc1`, the AC50 entry was “inactive”. Consider `C[C@@H](c1ccccc1)N1C(=O)[C@H]2[C@H]3[C@H](O)[C@H](O)C/C(=N/OC[C@@H](O)COCc4ccco4)[C@@H]3CC[C@@H]2C1=O`, for which the AC50 is 3.16 µM (active).

For the compound `N#Cc1c(N)nc2c(c1-c1cccc(O)c1)CCCCCC2`, the AC50 is 4.47 µM (active). Consider `COC(=O)[C@@]1(Cc2ccccc2)[C@H]2c3cc(C(=O)N4CCCC4)n(Cc4ccsc4Br)c3C[C@H]2CN1C(=O)c1ccccc1`, for which the AC50 was 3.98 µM (active). The same measure, in the same setting: the value for `CCC(C(=O)NC(C)(C)C)N(C(=O)Cn1nnc(-c2cccs2)n1)c1cnc2ccccc2c1` (configuration not stated) was 2 µM (active); that for `COc1ccc(CC(=O)NCCN2CCCC2)cc1` was “inactive”; that for `COCCNC(=O)c1ccc2c(c1)nc(C)n2-c1cc(OC)c(OC)c(OC)c1` was “inactive”. Still for that read-out and setting: the value for `CC(C)c1ccc(C(=O)CC2(O)C(=O)N(CN3CCOCC3)c3ccccc32)cc1` (configuration not stated) was 8.91 µM (active); that for `CC1(C)OC(C(N)=O)C(C(N)=O)O1` (configuration not stated) was “inactive”; that for `COc1cc2c(cc1NC(=O)Nc1ccccc1)oc1ccccc12` was “inactive”. Still for that read-out and setting: the same measure for `O=c1nc2ccccc2c2n1C[C@H](CN1CCN(c3ccccc3)CC1)N2`: “inactive”; for `CS(=O)(=O)Nc1cccc(-c2cc(Nc3ccccc3)ncn2)c1`: 15.8 µM (active).

With `CS(=O)(=O)Nc1cccc(-c2nc(NCc3ccccc3)c3ccccc3n2)c1`, the AC50 was 3.16 µM (active). The same measure, in the same setting: the value for `COCCn1c(=O)c(-c2ccc(F)cc2)nc2cnc(N(C)C)nc21` was “inactive”; that for `CC(=O)Nc1ccc(C#Cc2ccc(NC(C)=O)cc2)cc1` was “inactive”. Regarding `C/C(CCN1CCc2nc(-c3ccccc3)c(-c3ccccc3)cc2C1)=N\OC[C@@H](O)COCc1ccco1`, the AC50 was 3.16 µM (active).

These data come from PubChem BioAssay AID1851 (National Center for Advancing Translational Sciences (NCATS), 2009).
